In ChEMBL document CHEMBL1961873, “Compounds: GSK PKIS; Assays: Nanosyn kinase panel” (2012) one finds inhibition data, which are given here for 16 compounds.
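Also: values are mean inhibition of TNK2, from the GSK PKIS screening dataset.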

For the test, the target named is Activated CDC42 kinase 1 (Homo sapiens) (UniProt Q07912). To be noted: at 0.1 µM.
Activated CDC42 kinase 1 (Homo sapiens), sequence (Q07912 whole entry, looked up): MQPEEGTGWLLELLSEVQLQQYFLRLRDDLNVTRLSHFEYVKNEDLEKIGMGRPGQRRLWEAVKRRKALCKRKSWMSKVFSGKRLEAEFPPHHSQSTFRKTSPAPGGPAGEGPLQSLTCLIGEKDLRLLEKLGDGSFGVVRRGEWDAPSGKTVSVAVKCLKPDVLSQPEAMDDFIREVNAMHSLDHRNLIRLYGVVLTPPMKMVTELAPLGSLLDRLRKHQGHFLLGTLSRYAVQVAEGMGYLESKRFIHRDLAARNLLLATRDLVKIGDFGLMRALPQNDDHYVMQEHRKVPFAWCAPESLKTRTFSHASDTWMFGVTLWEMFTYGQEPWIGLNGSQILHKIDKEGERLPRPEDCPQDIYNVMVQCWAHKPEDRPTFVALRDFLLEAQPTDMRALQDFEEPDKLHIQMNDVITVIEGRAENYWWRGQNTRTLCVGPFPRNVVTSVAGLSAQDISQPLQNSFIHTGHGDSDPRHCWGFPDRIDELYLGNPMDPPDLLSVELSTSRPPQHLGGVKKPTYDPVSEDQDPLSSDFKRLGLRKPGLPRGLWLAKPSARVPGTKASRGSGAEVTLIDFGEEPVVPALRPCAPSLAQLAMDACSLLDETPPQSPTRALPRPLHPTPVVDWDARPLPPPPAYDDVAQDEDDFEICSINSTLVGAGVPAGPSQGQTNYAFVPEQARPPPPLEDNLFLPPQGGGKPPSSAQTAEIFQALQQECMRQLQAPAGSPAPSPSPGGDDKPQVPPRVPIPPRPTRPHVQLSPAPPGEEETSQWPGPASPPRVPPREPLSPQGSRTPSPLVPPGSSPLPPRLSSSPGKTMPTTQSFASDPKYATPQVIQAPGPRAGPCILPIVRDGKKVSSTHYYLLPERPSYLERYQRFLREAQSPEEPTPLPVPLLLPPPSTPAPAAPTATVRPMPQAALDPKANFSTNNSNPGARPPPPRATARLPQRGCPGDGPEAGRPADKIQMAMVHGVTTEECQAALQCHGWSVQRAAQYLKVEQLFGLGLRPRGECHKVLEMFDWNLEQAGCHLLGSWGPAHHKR
As for `CS(=O)(=O)Nc1cccc(-c2ccc3c(NC(=O)C4CC4)n[nH]c3c2)c1`, the inhibition is -0.85%.
The value for `Cc1ccc2c(c1)/C(=N/Nc1ccc(S(N)(=O)=O)cc1)C(=O)N2` was -0.48%; that for `O=C1Nc2ccccc2/C1=C/Nc1ccc2[nH]c(=O)[nH]c2c1` was 1.41%; that for `C[C@@H](Oc1cc(-n2cnc3ccc(OC[C@@H](O)CO)cc32)sc1C(N)=O)c1ccccc1Cl` was -0.26%.
For the compound `Cc1cc(-c2ccccn2)cc(C)c1/C=C/c1cncc(-c2nn[nH]n2)c1`, the inhibition is 0.32%.
`NS(=O)(=O)c1ccc(Nc2cc(-c3cccc(O)c3)n[nH]2)cc1`: the inhibition is 1.36%.
Regarding `Cc1ccc(C(=O)NC2CC2)cc1-c1ccc2[nH]ncc2c1`, the inhibition is -0.76%.
The value for `COC(=O)Nc1nc2cc(Oc3ccc(NC(=O)Nc4cccc(Br)c4)cc3)ccc2[nH]1` was 0.29%.
For `COc1ccc(-c2nn3ncccc3c2-c2ccnc(Nc3cccc(C(F)(F)F)c3)n2)cc1`, the inhibition came to 0.73%.
For `[O-][S+]1CCN(Cc2ccc(-c3ccc4ncnc(Nc5ccc(OCc6ccccc6)c(Cl)c5)c4c3)o2)CC1`, the inhibition was 0.09%.
For the compound `CS(=O)(=O)CCNCc1nc(-c2ccc3ncnc(Nc4ccc(OCc5cccc(C(F)(F)F)c5)cc4)c3c2)cs1`, the inhibition was determined as 0.72%.
Take `CN(C)c1cc2c(Nc3ccc4c(cnn4Cc4ccccc4)c3)ncnc2cn1`: the inhibition worked out at 0.72%.
The value for `Oc1cccc(-c2nc(-c3ccccc3)[nH]c2-c2ccncc2)c1` was 1.47%; that for `Cc1ccc(O)cc1Nc1ccnc2ccc(S(C)(=O)=O)cc12` was 9.97%.
Under `CCS(=O)(=O)c1ccc(OC)c(Nc2nccc(N(C)c3ccc4c(C)n[nH]c4c3)n2)c1` stands 2.32%; under `NS(=O)(=O)c1cccc(-c2cc3ccncc3cc2OCc2ccccc2)c1`, 0.71%.
